High-throughput results as filed in PubChem BioAssay.
tim23-1 inh: growth inhibitors of tim23-1 mutant yeast, primary screen, luminescence, uHTS; S. cerevisiae tim23-1 growth, BacTiter-Glo luminescence, 24 h; inhibition, % at 20 µM; 330,000 tested, 1.3% active; AID 463212, 2010;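 active = growth inhibition of the mutant yeast at or above 50%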;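 also: temperature-sensitive mutant grown at 25 °C; plate controls were DMSO-treated mutant yeast for no effect and medium wells lacking yeast for full effect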
TIM10 inh: growth inhibitors of isogenic TIM10 control yeast, primary screen, counter-screen for tim10-1 yeast inhibitor project, luminescence, uHTS; S. cerevisiae TIM10 strain growth, BacTiter-Glo luminescence, 24 h; inhibition, % at 10 µM; 330,000 tested, 1.4% active;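 active = inhibition of 40% or more at the single tested concentration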;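 also: wild-type TIM10 isogenic control strain grown at permissive 25 °C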
tim10-1 inh: growth inhibitors of tim10-1 mutant yeast, primary screen, luminescence, uHTS; 330,000 tested, 2.2% active; inhibition, % at 20 µM; S. cerevisiae tim10-1 ts strain growth, BacTiter-Glo, 24 h;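 active = inhibition of at least 40%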;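 also: mutant grown at 25 °C; 0% = DMSO wells with yeast and 100% = wells holding no yeast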
MPTP inh: mitochondrial permeability transition pore inhibitors, primary screen, biochemical, isolated mouse mitochondria, absorbance; Ca2+ swelling absorbance, 30 min; inhibition, % at 10 µM; 360,000 tested, 1.4% active;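 active = inhibition of 50% or more, scaled per plate between neutral and stimulator controls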;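 also: 0% = DMSO wells given calcium and 100% = 1 mM EGTA wells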
Mdm2-MdmX inh: inhibitors of human Mdm2-MdmX association, primary screen, cell-based, luminescence, split luciferase, SaOS-2, uHTS | Protein Mdm4 (Homo sapiens) + E3 ubiquitin-protein ligase Mdm2 (Homo sapiens), … | AID 485346, 2010 | SaOS-2 split-luciferase Mdm2/MdmX complementation | 330,000 tested, 3% active | inhibition, % at 8 µM;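 active = inhibition of at least 50% at 8 µM in the primary screen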
Target sequence (O15151 whole entry, looked up): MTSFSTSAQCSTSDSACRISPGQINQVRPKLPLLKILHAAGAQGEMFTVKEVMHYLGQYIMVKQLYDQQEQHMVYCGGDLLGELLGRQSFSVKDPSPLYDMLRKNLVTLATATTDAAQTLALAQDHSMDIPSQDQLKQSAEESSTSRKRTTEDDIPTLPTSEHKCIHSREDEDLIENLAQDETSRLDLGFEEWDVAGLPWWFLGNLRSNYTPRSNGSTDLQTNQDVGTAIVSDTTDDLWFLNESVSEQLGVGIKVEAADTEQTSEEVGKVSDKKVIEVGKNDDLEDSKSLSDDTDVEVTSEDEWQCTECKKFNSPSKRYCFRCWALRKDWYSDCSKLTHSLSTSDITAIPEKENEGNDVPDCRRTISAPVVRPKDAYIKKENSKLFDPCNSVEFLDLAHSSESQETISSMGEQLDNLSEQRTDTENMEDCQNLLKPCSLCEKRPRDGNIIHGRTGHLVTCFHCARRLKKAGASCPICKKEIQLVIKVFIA
Target sequence (Q00987 whole entry, looked up): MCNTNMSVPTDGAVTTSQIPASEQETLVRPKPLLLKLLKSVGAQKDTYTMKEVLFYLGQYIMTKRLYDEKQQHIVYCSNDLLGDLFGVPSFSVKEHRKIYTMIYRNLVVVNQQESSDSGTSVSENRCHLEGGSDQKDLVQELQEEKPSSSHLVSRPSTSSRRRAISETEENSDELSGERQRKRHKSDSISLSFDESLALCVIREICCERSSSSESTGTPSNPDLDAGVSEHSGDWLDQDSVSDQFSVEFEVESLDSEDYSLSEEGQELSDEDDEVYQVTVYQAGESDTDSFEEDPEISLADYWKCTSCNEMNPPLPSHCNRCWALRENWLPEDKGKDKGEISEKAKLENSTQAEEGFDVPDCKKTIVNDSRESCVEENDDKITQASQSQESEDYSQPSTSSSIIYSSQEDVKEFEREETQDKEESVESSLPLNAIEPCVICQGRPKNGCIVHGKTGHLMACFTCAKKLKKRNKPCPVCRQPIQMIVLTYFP
Rh123 counter: fluorescence retest of MPTP screen hits in isolated mitochondria, single concentration. shares compounds with MPTP inh. membrane potential, Rhodamine 123 fluorescence. inhibition, % at 10 µM. 5,000 tested, 78% active. AID 624504, 2012; in the data active = inhibition above about 22%;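 also: 0% = DMSO vehicle and 100% = positive control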
MPTP abs DR: mitochondrial permeability transition pore inhibitors, dose response, biochemical, absorbance, uHTS hits; shares compounds with MPTP inh; 780 tested, 58% active; isolated mitochondria swelling; AID 651561, 2012; IC50, µM; in the data active = IC50 below about 20 µM
MPTP cs DR: fluorescent counter-screen in isolated mitochondria, dose response, counter-screen for MPTP inhibitor project, biochemical, fluorescence, uHTS hits | IC50, µM | 780 tested, 49% active | isolated mitochondria counterscreen, fluorescence read-out | shares compounds with MPTP inh; in the data active = IC50 below about 80 µM
* hit, by the source's call; x = no result given; ! = a repeat was not active. An excerpt weighted towards active compounds, which were near 6.3% of everything screened.

SMILES	tim23-1 inh	TIM10 inh	tim10-1 inh	MPTP inh	Mdm2-MdmX inh	Rh123 counter	others
CCOC(=O)Cn1c(=N)n(CCOc2ccc3ccccc3c2)c2ccccc21	10	8	29	91*	43	0	MPTP abs DR=4*;MPTP cs DR=26*
O=C(NNC(=S)Nc1ccc(Cl)cc1Cl)c1ccc(N2CCOCC2)c([N+](=O)[O-])c1	16	22	18	98*	-4	63*
O=C(c1ccccc1F)N1CCC2CC1c1cc(N3CCCCC3)ccc12 (configuration not stated)	x	x	x	-2	x	x
Cc1csc2ncnc(NC3CCN(Cc4ccccc4)CC3)c12	1	15	-3	92*	11	87*
Cc1ccccc1C[n+]1cccc2ccccc21	12	8	10	-2	-4	x
COc1ccc(CNC(=S)Nc2ccc(Br)cc2)cc1	28	-2	4	88*	18	92*
COc1ccc(-c2ccc(C(=O)N3CCOCC3)c3occc23)c(C)c1	x	x	x	1	x	x
O=c1c2ccccc2nc(/C=C/c2ccc([N+](=O)[O-])cc2)n1CCCO	5	5	6	0	12	x
CN(C(=O)c1ccc2c(Cl)c3c(nc2c1)CCC3)c1ccccc1	48	6	32	-1	-1	x
COc1ccc(NC(=O)c2cc(C3CCCCN3C(=O)CCc3ccccc3)on2)c(C)c1 (configuration not stated)	x	x	x	1	x	x
COc1cccc(C(=Cc2ccc([N+](=O)[O-])cc2)C(=O)O)c1	x	x	x	0	x	x
O=C(Nc1ccc(C(=O)O)cc1)Nc1cccc([N+](=O)[O-])c1	10	25	0	81*	13	76*
CC(C)(C)c1ccc(C(=O)OC/C(O)=C(\C#N)c2nc3ccccc3s2)cc1	23	-1	7	97*	0	70*
c1cc2c3c(cccc3c1)-c1cnccc1-2	x	x	x	0	x	x
S=c1[nH]nc(-c2ccco2)n1/N=C/c1ccc(Cl)cc1Cl	37	38	38	13	5	x
CC1=C(C(=O)Nc2ccc([N+](=O)[O-])cc2)C(c2cccc(C(F)(F)F)c2)NC(=S)N1c1ccccc1 (configuration not stated)	29	30	26	75*	-4	89*
Cc1ccc(OCc2ccc(C(=O)Nc3cc(C)on3)o2)c([N+](=O)[O-])c1	11	-1	2	1	-2	x
COc1ccc(Br)cc1CNc1ccc(O)cc1	11	18	25	-4	22	x
Cn1cccc1C1C=C(c2ccc(C(C)(C)C)cc2)Nc2ncnn21 (configuration not stated)	45	20	31	82*	20	69*
Cc1ccc(Cl)cc1-c1cc(C(=O)Nc2ccc(F)cc2)[nH]n1	x	x	x	64*	x	96*
Clc1ccc2c(N/N=C/c3ccc(Br)cc3)ccnc2c1	x	x	x	88*	x	74*
CCN(c1ccccc1)S(=O)(=O)c1ccc(Oc2ccccc2)c(N)c1	x	x	x	1	x	x
CCOC(=O)c1ccc(NC(=S)Nc2ccc3[nH]c(=O)[nH]c3c2)cc1	3	-1	-14	74*	6	59*
CSc1nc(N)nc2c1ncn2CC(=O)N1CCN(Cc2c(C)cc(C)cc2C)CC1	-11	2	-3	86*	43	77*
CCCCn1nnnc1C(c1ccccc1)N1CCN(c2ccc(C(F)(F)F)cc2[N+](=O)[O-])CC1 (configuration not stated)	x	x	x	2	x	x
SMILES	tim23-1 inh	TIM10 inh	tim10-1 inh	MPTP inh	Mdm2-MdmX inh	Rh123 counter	others
OC(c1ccc(Cl)cc1)c1ncc(-c2cccc(F)c2)[nH]1 (configuration not stated)	x	x	x	0	x	x
COCCn1c(SCC(=O)Nc2cc(C)cc(C)c2)nnc1C(C)C	15	-7	12	-1	-16	x
O=C(Nc1ccc(Cl)cc1)Nc1cccnc1	8	-5	1	64*	-40	83*
CC(C(=O)NCc1cccs1)N1CCN(S(=O)(=O)c2ccc3c(c2)OCCCO3)CC1 (configuration not stated)	25	12	15	-1	33	x
CC(NC(=S)NCc1ccc(F)cc1)C12CC3CC(CC(C3)C1)C2 (configuration not stated)	11	18	9	80*	0	90*
Cc1ccccc1S(=O)(=O)N1C[C@@H]2C(C(=O)C[C@@H]3C(=O)N(C)C(=O)[C@@H]32)[C@@H]1c1ccc(Cl)cc1 (some centres not stated)	x	x	x	2	x	x
COc1ccc(-c2nn(-c3ccccc3)cc2/C=N/N=C(N)N)cc1OC	1	15	21	89*	46	-31
COc1cc(/C=C/C(=O)N2CCCN(C(=O)/C=C/c3cc(OC)c(OC)c(OC)c3)CC2)cc(OC)c1OC	16	2	20	0	19	x
O=C(CN1C(=O)S/C(=C\c2ccccc2)C1=O)Nc1cc([N+](=O)[O-])ccc1O	20	-4	16	58*	0	79*
O=[N+]([O-])c1cc(/C=N/N/C(=N/c2ccccn2)c2ccccn2)ccc1O	34	5	22	78*	8	8
CC1(c2ccccc2)CC(C)(C)N2C(=O)/C(=C3\SC(=S)NC3=O)c3cccc1c32 (configuration not stated)	x	x	x	102*	x	63*
Fc1ccc(CNC(=S)NCc2ccccc2)cc1	21	-2	29	2	-4	x
CSc1ccccc1OCc1cc(C(=O)N2CCC(c3ccncc3)CC2)no1	27	-9	15	60*	18	91*
COc1ccc(COc2ccccc2C(=O)NCc2ccccc2)cc1F	4	2	18	96*	9	88*
Cc1ccccc1N=C(c1ccccc1)C1C(=O)c2ccccc2C1=O	x	x	x	0	x	x
COc1cc(Cl)c(C)cc1NC(=O)c1ccc(NS(=O)(=O)c2ccc(F)c(F)c2)cc1	2	5	5	51*	-11	60*
O=C(NCC1CCCCC1)c1csc([C@@H]2O[C@H](CO)[C@H](O)[C@H](O)[C@H]2O)n1	x	x	x	-1	x	x
CC(=O)c1ccc(Oc2cc(-c3ccccc3)nc(-c3ccccc3)n2)cc1	7	8	7	53*	-12	-1	MPTP abs DR=>100;MPTP cs DR=>80
CC1(C)CC(=O)C2=C(C1)NC1=C(C(=O)c3ccccc31)C2c1cc([N+](=O)[O-])ccc1O (configuration not stated)	24	22	13	94*	13	57*
C[C@@H]1CN([C@H](C)CO)C(=O)CCCn2cc(nn2)CO[C@H]1CN(C)S(=O)(=O)c1ccccc1F	x	x	x	1	x	x
Cc1cc(C)c(C)c(S(=O)(=O)N2CCNC(=O)C2)c1C	x	x	x	1	x	x
O=C(NNc1ccccc1[N+](=O)[O-])Nc1cccc(Cl)c1	8	-4	8	84*	27	85*
